Source: publication PMC7862700, “An all-to-all approach to the identification of sequence-specific readers for epigenetic DNA modifications on cytosine”

Key:
Test in all cases: DAPPL (digital affinity profiling via proximity ligation, sequencing); 10 mM Tris-HCl pH 7.5, 50 mM NaCl, 1 mM DTT, 4% glycerol, room temperature, 30 min; GST-TFs on glutathione beads, 16-mer random dsDNA library, 0.1% formaldehyde crosslink after washing; high values mean tight binding
[1] = molecular target: T1, FLI1 (Homo sapiens, UniProt Q01543 1-452); conditions: protein: recombinant; tags: N-terminal GST; dsDNA, one strand shown
T1 sequence: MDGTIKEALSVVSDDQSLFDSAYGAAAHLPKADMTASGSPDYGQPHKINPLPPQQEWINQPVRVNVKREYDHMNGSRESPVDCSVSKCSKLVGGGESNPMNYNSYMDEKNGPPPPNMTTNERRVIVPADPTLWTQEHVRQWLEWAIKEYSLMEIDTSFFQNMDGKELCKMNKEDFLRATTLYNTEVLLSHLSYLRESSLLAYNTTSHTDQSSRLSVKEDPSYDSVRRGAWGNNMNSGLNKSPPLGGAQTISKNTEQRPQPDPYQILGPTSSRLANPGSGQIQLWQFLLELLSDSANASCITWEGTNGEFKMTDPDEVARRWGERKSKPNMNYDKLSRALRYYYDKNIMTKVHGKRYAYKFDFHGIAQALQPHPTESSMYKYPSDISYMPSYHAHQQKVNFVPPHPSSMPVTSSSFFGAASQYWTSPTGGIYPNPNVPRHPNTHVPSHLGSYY
How it was run: (§1)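 Human transcription factors carrying a GST fusion were produced in yeast, bound to glutathione beads, tagged with DNA barcodes and pooled together with a tag-only sample. Each pool was held with 200 nmole of a random double-stranded 16-mer DNA library in Tris/NaCl/DTT/glycerol buffer for 30 min at room temperature, then washed, crosslinked in 0.1% formaldehyde, proximity-ligated with BsaI/T4 ligase (1 h, 37 °C), PCR-amplified and sequenced on an Illumina NextSeq500. Binding signal is the read frequency of each hexamer for a given factor divided by its frequency in the tag-only sample.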

[2] = molecular target: T2, ELK1 (Homo sapiens, UniProt P19419 1-428); conditions: protein: recombinant; tags: N-terminal GST; dsDNA, one strand shown
T2 sequence: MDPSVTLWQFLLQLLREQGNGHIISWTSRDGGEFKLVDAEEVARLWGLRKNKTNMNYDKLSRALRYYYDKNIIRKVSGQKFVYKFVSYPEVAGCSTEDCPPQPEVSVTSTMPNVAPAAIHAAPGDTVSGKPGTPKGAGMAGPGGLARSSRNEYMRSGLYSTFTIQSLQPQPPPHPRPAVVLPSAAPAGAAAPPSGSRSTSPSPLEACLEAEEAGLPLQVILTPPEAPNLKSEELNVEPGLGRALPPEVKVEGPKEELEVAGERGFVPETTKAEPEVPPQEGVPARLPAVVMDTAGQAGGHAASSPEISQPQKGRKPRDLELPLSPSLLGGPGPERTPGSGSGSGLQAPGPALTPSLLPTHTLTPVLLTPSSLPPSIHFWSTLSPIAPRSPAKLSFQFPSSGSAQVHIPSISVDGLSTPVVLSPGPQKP
How it was run: as §1

[3] = molecular target: T3, GABPA (Homo sapiens, UniProt Q06546 1-454); conditions: protein: recombinant; tags: N-terminal GST; dsDNA, one strand shown
T3 sequence: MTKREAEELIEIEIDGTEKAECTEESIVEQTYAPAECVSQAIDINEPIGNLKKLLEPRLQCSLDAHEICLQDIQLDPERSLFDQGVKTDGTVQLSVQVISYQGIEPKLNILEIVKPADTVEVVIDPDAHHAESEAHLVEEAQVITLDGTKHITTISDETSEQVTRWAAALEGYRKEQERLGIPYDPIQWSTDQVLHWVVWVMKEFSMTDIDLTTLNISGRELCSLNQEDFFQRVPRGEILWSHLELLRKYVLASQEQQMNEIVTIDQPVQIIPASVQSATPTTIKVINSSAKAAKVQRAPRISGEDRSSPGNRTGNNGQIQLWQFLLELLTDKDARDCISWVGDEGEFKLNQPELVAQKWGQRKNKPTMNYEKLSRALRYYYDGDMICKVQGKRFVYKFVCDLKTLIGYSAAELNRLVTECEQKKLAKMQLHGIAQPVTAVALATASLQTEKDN
How it was run: as §1

[4] = molecular target: T4, ERG (Homo sapiens, UniProt P11308 1-479); conditions: protein: recombinant; tags: N-terminal GST; dsDNA, one strand shown
T4 sequence: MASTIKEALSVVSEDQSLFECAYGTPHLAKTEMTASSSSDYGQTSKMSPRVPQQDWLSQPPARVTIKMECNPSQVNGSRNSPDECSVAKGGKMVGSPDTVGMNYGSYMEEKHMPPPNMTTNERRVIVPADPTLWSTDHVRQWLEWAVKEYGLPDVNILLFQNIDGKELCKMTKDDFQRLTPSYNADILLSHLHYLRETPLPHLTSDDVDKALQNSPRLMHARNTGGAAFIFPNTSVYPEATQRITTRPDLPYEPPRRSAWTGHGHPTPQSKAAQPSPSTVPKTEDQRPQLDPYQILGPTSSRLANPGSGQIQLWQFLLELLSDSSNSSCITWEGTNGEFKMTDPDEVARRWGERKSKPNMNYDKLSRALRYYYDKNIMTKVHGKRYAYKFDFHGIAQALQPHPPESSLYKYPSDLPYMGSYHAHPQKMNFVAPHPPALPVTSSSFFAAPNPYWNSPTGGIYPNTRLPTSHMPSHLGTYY
How it was run: as §1

[5] = molecular target: ELF1 (Homo sapiens, UniProt P32519 1-619); conditions: protein: recombinant; tags: N-terminal GST; dsDNA, one strand shown
How it was run: as §1

[6] = molecular target: T5, EHF (Homo sapiens, UniProt Q9NZC4 1-300); conditions: protein: recombinant; tags: N-terminal GST; dsDNA, one strand shown
T5 sequence: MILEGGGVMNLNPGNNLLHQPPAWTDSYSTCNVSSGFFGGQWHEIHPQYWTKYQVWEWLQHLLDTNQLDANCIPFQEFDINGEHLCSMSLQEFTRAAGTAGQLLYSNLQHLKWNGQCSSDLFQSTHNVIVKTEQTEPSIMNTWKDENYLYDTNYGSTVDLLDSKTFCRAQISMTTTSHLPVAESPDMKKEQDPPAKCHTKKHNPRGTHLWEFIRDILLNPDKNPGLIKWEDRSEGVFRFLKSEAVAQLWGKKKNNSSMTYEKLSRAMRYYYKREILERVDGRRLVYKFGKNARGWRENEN
How it was run: as §1

[7] = molecular target: SPI1 (Homo sapiens, UniProt P17947 1-270); conditions: protein: recombinant; tags: N-terminal GST; dsDNA, one strand shown
How it was run: as §1

[8] = molecular target: SPIB (Homo sapiens, UniProt Q01892 1-262); conditions: protein: recombinant; tags: N-terminal GST; dsDNA, one strand shown
How it was run: as §1

[9] = molecular target: T6, ELK3 (Homo sapiens, UniProt P41970 1-407); conditions: protein: recombinant; tags: N-terminal GST; dsDNA, one strand shown
T6 sequence: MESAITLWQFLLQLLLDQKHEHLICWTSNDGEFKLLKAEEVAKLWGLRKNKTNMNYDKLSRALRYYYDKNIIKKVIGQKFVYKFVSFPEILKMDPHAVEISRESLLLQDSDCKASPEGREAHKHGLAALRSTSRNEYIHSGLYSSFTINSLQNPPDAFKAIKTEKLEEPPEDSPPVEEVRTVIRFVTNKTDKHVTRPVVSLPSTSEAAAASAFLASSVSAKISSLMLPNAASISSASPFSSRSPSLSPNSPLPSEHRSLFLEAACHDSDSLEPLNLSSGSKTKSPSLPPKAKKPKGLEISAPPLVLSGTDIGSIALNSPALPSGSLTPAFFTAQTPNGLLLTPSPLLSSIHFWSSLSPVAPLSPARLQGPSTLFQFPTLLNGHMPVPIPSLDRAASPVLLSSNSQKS
How it was run: as §1

[10] = molecular target: T7, FEV (Homo sapiens, UniProt Q99581 1-238); conditions: protein: recombinant; tags: N-terminal GST; dsDNA, one strand shown
T7 sequence: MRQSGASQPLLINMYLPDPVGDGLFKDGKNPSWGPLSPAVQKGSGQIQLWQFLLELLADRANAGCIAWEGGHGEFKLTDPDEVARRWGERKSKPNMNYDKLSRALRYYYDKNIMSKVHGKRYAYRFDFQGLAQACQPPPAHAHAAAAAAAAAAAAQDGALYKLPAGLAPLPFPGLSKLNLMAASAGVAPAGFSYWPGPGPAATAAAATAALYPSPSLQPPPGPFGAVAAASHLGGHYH
How it was run: as §1

[11] = molecular target: ETV5 (Homo sapiens, UniProt P41161 1-510); conditions: protein: recombinant; tags: N-terminal GST; dsDNA, one strand shown
How it was run: as §1

[12] = molecular target: HSF1 (Homo sapiens, UniProt Q00613 1-529); conditions: protein: recombinant; tags: N-terminal GST; chain copies: 3; dsDNA, one strand shown
How it was run: as §1

[13] = molecular target: T8, SPIC (Homo sapiens, UniProt Q8N5J4 1-248); conditions: protein: recombinant; tags: N-terminal GST; dsDNA, one strand shown
T8 sequence: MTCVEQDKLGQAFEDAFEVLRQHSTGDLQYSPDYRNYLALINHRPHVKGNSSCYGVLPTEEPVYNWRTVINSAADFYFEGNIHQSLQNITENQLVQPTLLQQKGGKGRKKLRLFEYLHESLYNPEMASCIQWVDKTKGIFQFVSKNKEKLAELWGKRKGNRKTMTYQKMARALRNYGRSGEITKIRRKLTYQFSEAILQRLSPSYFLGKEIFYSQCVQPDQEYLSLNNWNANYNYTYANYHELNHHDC
How it was run: as §1

[14] = molecular target: ELF4 (Homo sapiens, UniProt Q99607 1-663); conditions: protein: recombinant; tags: N-terminal GST; dsDNA, one strand shown
How it was run: as §1

[15] = molecular target: T9, ELK4 (Homo sapiens, UniProt P28324-2 1-405); conditions: protein: recombinant; tags: N-terminal GST; dsDNA, one strand shown
T9 sequence: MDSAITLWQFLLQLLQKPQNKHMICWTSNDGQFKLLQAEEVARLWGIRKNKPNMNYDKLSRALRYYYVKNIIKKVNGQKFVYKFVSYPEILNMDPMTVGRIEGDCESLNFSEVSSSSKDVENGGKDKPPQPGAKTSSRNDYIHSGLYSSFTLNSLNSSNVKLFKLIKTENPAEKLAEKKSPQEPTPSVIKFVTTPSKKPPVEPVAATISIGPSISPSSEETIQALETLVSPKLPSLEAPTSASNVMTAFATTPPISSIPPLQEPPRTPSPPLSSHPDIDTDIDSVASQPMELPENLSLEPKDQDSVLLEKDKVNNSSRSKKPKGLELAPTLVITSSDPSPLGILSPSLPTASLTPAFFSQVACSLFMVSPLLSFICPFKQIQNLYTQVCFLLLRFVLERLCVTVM
How it was run: as §1

[16] = molecular target: T10, ETV2 (Homo sapiens, UniProt O00321 1-342); conditions: protein: recombinant; tags: N-terminal GST; dsDNA, one strand shown
T10 sequence: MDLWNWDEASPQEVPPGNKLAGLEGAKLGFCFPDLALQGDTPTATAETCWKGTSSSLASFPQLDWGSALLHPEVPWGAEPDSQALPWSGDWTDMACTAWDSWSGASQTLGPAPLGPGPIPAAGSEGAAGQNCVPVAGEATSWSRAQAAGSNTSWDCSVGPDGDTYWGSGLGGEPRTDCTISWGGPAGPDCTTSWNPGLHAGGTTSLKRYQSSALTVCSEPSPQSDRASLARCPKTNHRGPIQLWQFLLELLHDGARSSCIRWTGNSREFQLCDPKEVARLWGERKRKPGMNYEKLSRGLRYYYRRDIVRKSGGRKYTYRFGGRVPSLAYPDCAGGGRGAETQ
How it was run: as §1

[17] = molecular target: T11, ELF3 (Homo sapiens, UniProt P78545 1-371); conditions: protein: recombinant; tags: N-terminal GST; dsDNA, one strand shown
T11 sequence: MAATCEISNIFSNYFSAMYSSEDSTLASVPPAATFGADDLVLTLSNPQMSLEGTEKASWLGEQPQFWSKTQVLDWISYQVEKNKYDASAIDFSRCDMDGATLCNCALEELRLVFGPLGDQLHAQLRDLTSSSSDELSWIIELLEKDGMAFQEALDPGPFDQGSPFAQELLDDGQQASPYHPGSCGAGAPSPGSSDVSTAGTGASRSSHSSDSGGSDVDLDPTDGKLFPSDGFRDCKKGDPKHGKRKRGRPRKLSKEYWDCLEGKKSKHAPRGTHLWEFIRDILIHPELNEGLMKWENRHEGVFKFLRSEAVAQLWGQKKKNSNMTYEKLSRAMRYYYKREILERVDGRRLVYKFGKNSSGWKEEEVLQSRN
How it was run: as §1

[18] = molecular target: CRX (Homo sapiens, UniProt O43186 1-299); conditions: protein: recombinant; tags: N-terminal GST; dsDNA, one strand shown
How it was run: as §1

[19] = molecular target: ETV1 (Homo sapiens, UniProt P50549 1-477); conditions: protein: recombinant; tags: N-terminal GST; dsDNA, one strand shown
How it was run: as §1

Sequence of ETV5 (P41161 whole entry): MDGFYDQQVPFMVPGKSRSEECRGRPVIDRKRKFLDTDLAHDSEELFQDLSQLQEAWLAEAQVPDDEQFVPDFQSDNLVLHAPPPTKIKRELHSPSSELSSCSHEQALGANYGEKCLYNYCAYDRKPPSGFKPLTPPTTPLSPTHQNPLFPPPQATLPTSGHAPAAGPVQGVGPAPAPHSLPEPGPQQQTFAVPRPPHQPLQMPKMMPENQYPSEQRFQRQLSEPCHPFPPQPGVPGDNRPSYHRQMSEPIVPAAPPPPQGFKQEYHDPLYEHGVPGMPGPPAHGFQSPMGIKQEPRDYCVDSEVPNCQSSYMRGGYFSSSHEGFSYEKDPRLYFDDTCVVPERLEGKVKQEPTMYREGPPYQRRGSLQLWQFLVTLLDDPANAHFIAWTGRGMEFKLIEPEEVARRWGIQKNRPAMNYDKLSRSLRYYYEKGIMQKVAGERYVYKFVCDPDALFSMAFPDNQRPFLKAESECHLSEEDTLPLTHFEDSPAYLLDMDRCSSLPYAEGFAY
Sequence of ELF4 (Q99607 whole entry): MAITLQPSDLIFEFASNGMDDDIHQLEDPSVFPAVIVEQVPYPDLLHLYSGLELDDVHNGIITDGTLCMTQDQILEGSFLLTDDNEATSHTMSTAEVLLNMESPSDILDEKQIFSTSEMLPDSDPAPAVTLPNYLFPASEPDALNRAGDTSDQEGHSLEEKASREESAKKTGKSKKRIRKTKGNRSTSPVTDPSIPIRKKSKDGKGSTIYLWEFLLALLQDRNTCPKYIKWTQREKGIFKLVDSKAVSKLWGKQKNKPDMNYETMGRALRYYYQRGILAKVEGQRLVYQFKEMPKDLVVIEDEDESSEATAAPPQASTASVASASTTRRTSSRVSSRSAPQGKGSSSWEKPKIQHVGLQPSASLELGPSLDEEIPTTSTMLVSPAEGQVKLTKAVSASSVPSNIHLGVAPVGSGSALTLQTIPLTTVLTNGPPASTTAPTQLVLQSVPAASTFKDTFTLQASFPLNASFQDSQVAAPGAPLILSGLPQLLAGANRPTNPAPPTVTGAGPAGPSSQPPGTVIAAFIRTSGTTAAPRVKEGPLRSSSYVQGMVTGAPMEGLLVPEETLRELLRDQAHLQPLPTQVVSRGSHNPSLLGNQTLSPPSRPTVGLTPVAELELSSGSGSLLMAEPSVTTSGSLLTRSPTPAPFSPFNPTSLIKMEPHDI
Sequence of ETV1 (P50549 whole entry): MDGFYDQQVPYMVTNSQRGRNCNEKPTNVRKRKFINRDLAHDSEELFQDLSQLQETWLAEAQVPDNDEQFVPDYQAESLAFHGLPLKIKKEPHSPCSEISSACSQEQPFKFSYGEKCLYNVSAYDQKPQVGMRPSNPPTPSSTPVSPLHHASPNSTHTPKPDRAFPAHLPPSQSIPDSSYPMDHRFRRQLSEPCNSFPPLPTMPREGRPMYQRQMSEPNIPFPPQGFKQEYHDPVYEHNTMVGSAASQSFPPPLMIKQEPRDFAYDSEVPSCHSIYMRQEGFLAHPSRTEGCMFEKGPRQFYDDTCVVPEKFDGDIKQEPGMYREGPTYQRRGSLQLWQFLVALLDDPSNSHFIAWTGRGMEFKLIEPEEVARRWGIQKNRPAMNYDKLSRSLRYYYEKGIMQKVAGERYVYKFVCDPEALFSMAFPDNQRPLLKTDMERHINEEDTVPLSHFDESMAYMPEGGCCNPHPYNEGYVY
Sequence of HSF1 (Q00613 whole entry): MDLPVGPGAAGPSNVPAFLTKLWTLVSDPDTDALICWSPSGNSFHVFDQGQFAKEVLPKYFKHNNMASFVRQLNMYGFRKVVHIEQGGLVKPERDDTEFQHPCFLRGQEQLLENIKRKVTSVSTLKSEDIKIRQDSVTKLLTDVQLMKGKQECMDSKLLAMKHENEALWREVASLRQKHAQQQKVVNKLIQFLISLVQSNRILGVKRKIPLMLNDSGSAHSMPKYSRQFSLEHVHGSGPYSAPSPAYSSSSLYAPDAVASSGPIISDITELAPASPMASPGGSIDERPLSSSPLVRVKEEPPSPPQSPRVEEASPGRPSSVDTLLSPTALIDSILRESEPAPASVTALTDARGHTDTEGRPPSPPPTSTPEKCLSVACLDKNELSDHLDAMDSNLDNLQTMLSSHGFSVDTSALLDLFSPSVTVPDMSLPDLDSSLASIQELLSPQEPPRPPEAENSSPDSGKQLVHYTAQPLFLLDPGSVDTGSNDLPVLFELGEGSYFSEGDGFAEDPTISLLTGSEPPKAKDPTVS
Sequence of CRX (O43186 whole entry): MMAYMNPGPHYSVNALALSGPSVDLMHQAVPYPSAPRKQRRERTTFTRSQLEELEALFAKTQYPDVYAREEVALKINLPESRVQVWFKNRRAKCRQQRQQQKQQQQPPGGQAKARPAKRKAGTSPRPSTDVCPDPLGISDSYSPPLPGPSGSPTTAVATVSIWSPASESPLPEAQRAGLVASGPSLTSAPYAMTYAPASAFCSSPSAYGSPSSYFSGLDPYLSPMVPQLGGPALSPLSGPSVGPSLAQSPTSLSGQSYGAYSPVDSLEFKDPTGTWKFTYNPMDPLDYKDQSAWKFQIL
Sequence of SPIB (Q01892 whole entry): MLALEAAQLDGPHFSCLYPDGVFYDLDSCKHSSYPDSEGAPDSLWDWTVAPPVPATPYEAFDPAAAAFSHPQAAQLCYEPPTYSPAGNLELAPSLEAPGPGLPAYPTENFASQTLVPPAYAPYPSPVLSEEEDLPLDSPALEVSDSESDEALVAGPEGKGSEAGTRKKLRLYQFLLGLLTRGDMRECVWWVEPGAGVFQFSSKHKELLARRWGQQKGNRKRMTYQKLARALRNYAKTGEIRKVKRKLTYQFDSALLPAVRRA
Sequence of ELF1 (P32519 whole entry): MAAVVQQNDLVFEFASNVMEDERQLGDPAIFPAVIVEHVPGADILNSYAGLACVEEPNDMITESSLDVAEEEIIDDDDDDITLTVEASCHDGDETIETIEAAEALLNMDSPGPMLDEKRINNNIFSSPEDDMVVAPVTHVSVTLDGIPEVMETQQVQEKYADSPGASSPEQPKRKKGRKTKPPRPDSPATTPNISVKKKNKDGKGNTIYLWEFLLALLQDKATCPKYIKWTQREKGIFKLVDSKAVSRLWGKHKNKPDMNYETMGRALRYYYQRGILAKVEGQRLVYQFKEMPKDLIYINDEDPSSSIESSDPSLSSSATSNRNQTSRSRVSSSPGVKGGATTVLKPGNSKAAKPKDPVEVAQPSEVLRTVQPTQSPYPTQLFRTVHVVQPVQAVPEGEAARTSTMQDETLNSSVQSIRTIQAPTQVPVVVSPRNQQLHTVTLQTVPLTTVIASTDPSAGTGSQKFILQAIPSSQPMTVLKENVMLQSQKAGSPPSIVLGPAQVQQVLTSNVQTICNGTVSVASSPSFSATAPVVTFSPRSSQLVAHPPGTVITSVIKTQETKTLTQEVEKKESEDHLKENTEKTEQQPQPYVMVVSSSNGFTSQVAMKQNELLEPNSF

Question: Which results are given for TCTGTT?
Answer: binding signal [1]: 1.41 fold enrichment (6-mer frequency, TF over GST control); binding signal [2]: 1.47 fold enrichment (6-mer frequency, TF over GST control); binding signal [3]: 1.24 fold enrichment (6-mer frequency, TF over GST control); binding signal [4]: 1.42 fold enrichment (6-mer frequency, TF over GST control); binding signal [5]: 1.42 fold enrichment (6-mer frequency, TF over GST control); binding signal [6]: 1.45 fold enrichment (6-mer frequency, TF over GST control); binding signal [7]: 1.43 fold enrichment (6-mer frequency, TF over GST control); binding signal [8]: 1.33 fold enrichment (6-mer frequency, TF over GST control); binding signal [9]: 1.15 fold enrichment (6-mer frequency, TF over GST control); binding signal [10]: 1.29 fold enrichment (6-mer frequency, TF over GST control); binding signal [11]: 1.27 fold enrichment (6-mer frequency, TF over GST control); binding signal [12]: 1.43 fold enrichment (6-mer frequency, TF over GST control); binding signal [13]: 1.31 fold enrichment (6-mer frequency, TF over GST control); binding signal [14]: 1.39 fold enrichment (6-mer frequency, TF over GST control); binding signal [15]: 1.25 fold enrichment (6-mer frequency, TF over GST control); binding signal [16]: 1.3 fold enrichment (6-mer frequency, TF over GST control); binding signal [17]: 1.53 fold enrichment (6-mer frequency, TF over GST control); binding signal [18]: 1.27 fold enrichment (6-mer frequency, TF over GST control); binding signal [19]: 1.41 fold enrichment (6-mer frequency, TF over GST control)
